# Measured values as given in PubChem BioAssay (NCATS).
# Records with an inconclusive call do not appear. A number with no mark means an inactive call. Calls of active or inactive are those of the source. The call rests on the fitted dose curve; in most records, active means well fitted cell-killing curve with a large enough effect; inconclusive means small, poorly fitted or top-dose-only effect; inactive means no such curve, though single readings can be large or run the other way. Starred links: 1 amine or outer side, 2 acyl side, 3 side chain; linkers in the order of their positions; H or OH if unused. Positions of bridges follow the written chain, without caps; N, C: chain ends. Non-standard residues stand in square brackets, D forms with d. Residues, ends and D or L forms follow the SMILES beside them. Chains are numbered I, II in the order given. Actinocin(9to1) = Cc1c2oc3c(C)ccc(C(=O)[*:1])c3nc-2c(C(=O)[*:2])c(N)c1=O; NMeV = CN[CH](C(=O)O)C(C)C; Sar = CNCC(=O)O
# Assay: Quantitative High-Throughput drug screen in 47 multiple myeloma cell lines against the NCATS MIPE library collection: NCIH929_DSMZ cell viability assay (AID 1918978); further: nearly all actives have a fitted effect of over 35% in size
# Conditions: NCI-H929 myeloma viability, CellTiter-Glo ATP, 48 h; series mostly up to 45.8 µM; viability, % of control: at the top concentration
# Excerpt: PI: Beverly A. Mock Ph.D.
# Laboratory of Cancer Biology and Genetics,
# Center for Cancer Research, National Cancer Institute,
# National Institute of Health, Bethesda, Maryland
# Drug resistance and disease progression are common in multiple myeloma (MM) patients, underscoring the need for new therapeutic combinations. […] We hypothesized that effective combinations would reduce MYC expression and enhance p16 activity. […] These preclinical data identify potentially useful drug combinations for evaluation in drug-resistant MM and reveal potential mechanisms of combined drug sensitivity.
# Described herein is the primary MIPE qHTS used to cherrypick compounds. Validated compounds were then further tested for potential synergistic activiy.
# [1] Peat TJ, Gaikwad SM, Dubois W, Gyabaah-Kessie N, Zhang S, Gorjifard S, Phyo Z, Andres M, Hughitt VK, Simpson RM, Miller MA, Girvin AT, Taylor A, Williams D, D'Antonio N, Zhang Y, Rajagopalan A, Flietner E, Wilson K, Zhang X, Shinn P, Klumpp-Thomas C, McKnight C, Itkin Z, Chen L, Kazandijian D, Zhang J, Michalowski AM, Simmons JK, Keats J, Thomas CJ, Mock BA. Drug combinations identified by high-throughput screening promote cell cycle transition and upregulate Smad pathways in myeloma. Cancer Lett. 2023 Aug 1;568:216284. doi: 10.1016/j.canlet.2023.216284. Epub 2023 Jun 24. PMID: 37356470; PMCID: PMC10408729.
# SEQUENCE No. (e.g., 1, 2, 3, etc.); […] (e.g., Cells, Incubation, Reagent, etc.); VALUE and DESCRIPTION.
# 1; Cells; 5 uL; white, solid bottom 1536-well Greiner assay plate.
# 2; Compounds; 23 nL; Kalypsis pin tool (Wako USA) equipped with a 1536-well pin head to transfer to the assay plates.
# 3; Incubation; 48 hours; 37C incubation.
# 4; Reagent;5uL; CellTiter Glo (Promega).
# 5; Detector; 425V; Luminescence; Viewlux PerkinElmer.
# NOTES (numbers refer to Sequence numbers above)
# 1. The cell-based screening methods employed in this study were like those previously published. Briefly, the corresponding myeloma cell lines were screened in 1,536-well plates with 500 cells, 5-uL per well for inhibition of cell viability (assessed by measuring ATP levels with CellTiterGlo).
# 2. NCATS MIPE 4.0 library of approved and investigational drugs were added using the Kalypsis pin tool. Wells treated with DMSO only for 100% viability and media only for 0% viability were used as controls.
# 3. The assay plates were covered and incubated for 48 hours in a 37C, 5% CO2 incubator with controlled humidity.
# 4. After 48 hours, CellTilter-GloTM luminescent substrate mix (Promega) reagent was added to the assay plate and plates we incubated for 5 min at room temperature.
# 5. Signal was measured as median relative luminescence units on a ViewLux (PerkinElmer) multiplate reader.
# [1] Heske CM, Davis MI, Baumgart JT, Wilson K, Gormally MV, Chen L, Zhang X, Ceribelli M, Duveau DY, Guha R, Ferrer M, Arnaldez FI, Ji J, Tran HL, Zhang Y, Mendoza A, Helman LJ, Thomas CJ. Matrix Screen Identifies Synergistic Combination of PARP Inhibitors and Nicotinamide Phosphoribosyltransferase (NAMPT) Inhibitors in Ewing Sarcoma. Clin Cancer Res. 2017 Dec 1;23(23):7301-7311. doi: 10.1158/1078-0432.CCR-17-1121. Epub 2017 Sep 12. PMID: 28899971; PMCID: PMC6636827.
# Potency means the concentration at half of the fitted maximal effect.
Compound,Potency,"viability, % of control"
O=C(Nc1cc2cc[nH]c2cn1)c1ccccc1,8330 nM (active),–
CC(C)c1cc(C(C)C)c(CC(=O)NS(=O)(=O)Oc2c(C(C)C)cccc2C(C)C)c(C(C)C)c1,–,103%
CC(C)(O)[C@H]1CC[C@@](C)([C@H]2[C@@H](O)C[C@@]3(C)[C@@H]4C[C@H](O[C@@H]5O[C@H](CO)[C@@H](O)[C@H](O)[C@@H]5O)[C@H]5C(C)(C)[C@@H](O[C@@H]6OC[C@@H](O)[C@H](O)[C@@H]6O)CC[C@@]56C[C@@]46CC[C@]23C)O1,–,103%
CC(=O)[C@]1(O)Cc2c(O)c3c(c(O)c2[C@@H](O[C@H]2C[C@H](N)[C@@H](O)[C@H](C)O2)C1)C(=O)c1ccccc1C3=O,166 nM (active),–
CCOC(=O)C1=C(C)NC(=S)NC1c1cccc(O)c1 (stereo not given),37.2 nM (active),–
C[C@@H](Cc1cc2c(c(C(N)=O)c1)N(CCCO)CC2)NCCOc1ccccc1OCC(F)(F)F,–,101%
CN[C@H](CC(C)C)C(=O)N[C@H]1C(=O)N[C@@H](CC(N)=O)C(=O)N[C@@H]2C(=O)N[C@H]3C(=O)N[C@H](C(=O)N[C@H](C(=O)O)c4cc(O)cc(O)c4-c4cc3ccc4O)[C@H](O)c3ccc(c(Cl)c3)Oc3cc2cc(c3O[C@@H]2O[C@H](CO)[C@@H](O)[C@H](O)[C@@H]2O[C@H]2C[C@](C)(N)[C@H](O)[C@H](C)O2)Oc2ccc(cc2Cl)[C@H]1O,–,103%
Nc1ncn([C@@H]2O[C@H](CO)[C@@H](O)[C@@H]2O)c(=O)n1,3720 nM (active),–
COc1cc(C(=O)NC2CCN(C)CC2)ccc1Nc1ncc2c(n1)N(C1CCCC1)CCC(=O)N2C(C)C,10500 nM (active),–
Nc1ccn(C2CO[C@H](CO)O2)c(=O)n1 (stereo not given in full),–,118%
Oc1ccc(-c2ccc(-c3cc(Nc4cccc(CNC5CC5)c4)n[nH]3)cc2)c(O)c1,1180 nM (active),–
C[C@@H]1C(=O)O[C@H]2CC34[C@H]5C[C@@H](C(C)(C)C)C36[C@H](OC(=O)[C@@H]6O)O[C@@]4(C(=O)O5)[C@]21O (stereo not given in full),–,128%
CC(=O)SCC(Cc1ccccc1)C(=O)NCC(=O)OCc1ccccc1 (stereo not given),1050 nM (active),–
CN(N=O)C(=O)N[C@H]1C(O)OC(CO)[C@@H](O)[C@H]1O (stereo not given in full),–,101%
C[C@]12CCC(=O)C=C1[C@@H]1CC1[C@H]1[C@H]3[C@@H]4C[C@H]4[C@@]4(CCC(=O)O4)[C@@]3(C)CC[C@H]12 (stereo not given in full),–,119%
C[C@H](NCc1ccc(OCc2cccc(F)c2)cc1)C(N)=O,2640 nM (active),–
Cc1ncc(-c2ccnc(Nc3ccc(S(C)(=O)=O)cc3)n2)n1C(C)C,2090 nM (active),–
COC1=C(OC)C(=O)C(CC=C(C)CCC=C(C)CCC=C(C)CCC=C(C)CCC=C(C)CCC=C(C)CCC=C(C)CCC=C(C)CCC=C(C)CCC=C(C)C)=C(C)C1=O,–,111%
CC(=O)O[C@]1(C(C)=O)CC[C@H]2[C@@H]3C=C(C)C4=CC(=O)CC[C@]4(C)[C@@H]3CC[C@@]21C,7430 nM (active),–
CNC(=O)c1ccc(Nc2cc(Nc3ccccc3S(=O)(=O)C(C)C)c3cc[nH]c3n2)nc1,935 nM (active),–

Compound,Potency,"viability, % of control"
C[C@@]12C(=O)OC(=O)[C@@]1(C)C1CCC2O1,2640 nM (active),–
CC1(C)O[C@@H]2C[C@H]3[C@@H]4CCC5=CC(=O)C=C[C@]5(C)[C@@H]4[C@@H](O)C[C@]3(C)[C@]2(C(=O)CO)O1,16600 nM (active),–
CCOC(=O)[C@@H](N)Cc1ccc(-c2cc(O[C@H](c3ccc(Cl)cc3-n3ccc(C)n3)C(F)(F)F)nc(N)n2)cc1,18700 nM (active),–
OC[C@@H](O)[C@@H](O)[C@H](O)[C@@H](O)CO,–,104%
CCN1CCN(C(=O)N[C@H](C(=O)N[C@@H]2C(=O)N3C(C(=O)O)=C(CSc4nnnn4C)CS[C@@H]23)c2ccc(O)cc2)C(=O)C1=O,–,122% [at 15.3 µM]
CN[C@H]1[C@@H](O)[C@@H]2O[C@@H]3O[C@H](C)CC(=O)[C@]3(O)O[C@@H]2[C@@H](NC)[C@H]1O,935 nM (active),–
"Cc1c2oc3c(C)ccc(C(=O)NC4C(=O)NC(C(C)C)C(=O)N5CCCC5C(=O)N(C)CC(=O)N(C)C(C(C)C)C(=O)OC4C)c3nc-2c(C(=O)NC2C(=O)NC(C(C)C)C(=O)N3CCCC3C(=O)N(C)CC(=O)N(C)C(C(C)C)C(=O)OC2C)c(N)c1=O (stereo not given) (I: TVP[Sar][NMeV] / II: TVP[Sar][NMeV]; ester I:1-I:C, II:1-II:C; linker I:N-II:N via Actinocin(9to1); configuration not given here)",–,2.35%
C[C@H]1C[C@H]2[C@@H]3CCC4=CC(=O)C=C[C@]4(C)[C@@H]3C(=O)C[C@]2(C)[C@@]1(O)C(=O)CO,–,98.2%
FC(F)c1nc2ccccc2n1-c1nc(N2CCOCC2)nc(N2CCOCC2)n1,105 nM (active),–
O=C(NNC(=O)c1ccc(CNS(=O)(=O)c2ccc(F)c(Cl)c2)cc1)c1ccccc1,–,118%
CC(C)(O)CC[C@@H](O)[C@](C)(O)[C@H]1CC[C@@]2(O)C3=CC(=O)[C@@H]4C[C@@H](O)[C@@H](O)C[C@]4(C)[C@@H]3CC[C@]12C,–,101%
O=C(Nc1cccc(Nc2ncc(Br)c(NCCc3cnc[nH]3)n2)c1)N1CCCC1,7430 nM (active),–
Nc1nc(=O)n([C@H]2CSC(CO)O2)cc1F (stereo not given in full),–,117%
Cc1cncc2cccc(S(=O)(=O)N3CCCN(C(=O)CN)C[C@@H]3C)c12,18700 nM (active),–
C=CCNC1=C2C[C@@H](C)C[C@H](OC)[C@@H](O)[C@@H](C)C=C(C)[C@H](OC(N)=O)[C@@H](OC)C=CC=C(C)C(=O)NC(=CC1=O)C2=O,1180 nM (active),–
CCOC(=O)N1CCN([N+]([O-])=NOc2ccc([N+](=O)[O-])cc2[N+](=O)[O-])CC1,1320 nM (active),–
Cc1ccc(O)c(C(CCN(C(C)C)C(C)C)c2ccccc2)c1 (stereo not given),–,109%
O=C1NC(O)CCN1[C@@H]1O[C@H](CO)[C@H](O)[C@H]1O (stereo not given in full),–,88.2%
CC(Cc1ccc(O)c(O)c1)(NN)C(=O)O (stereo not given),–,89%
C=C(C)[C@@H]1CC[C@]2(C(=O)O)CC[C@]3(C)[C@H](CC[C@@H]4[C@@]5(C)CC[C@H](O)C(C)(C)[C@@H]5CC[C@]43C)[C@@H]12,–,102%
